Test systems include SR leukemia; RPMI-8226 leukemia; OVCAR-8 ovarian; OVCAR-5 ovarian; OVCAR-4 ovarian; SK-OV-3 ovarian; OVCAR-3 ovarian; NCI/ADR-RES ovarian; HS 578T breast; IGROV1 ovarian.
Common to all, as to assay: NCI-60 one-dose screen, 48 h (100 = growth as untreated, 0 = no growth, -100 = all killed)
What all share (settings): 10 µM

About 83,000 compounds went through this panel and 20% of them were active in at least one assay; those are over-represented in the sample as a whole.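 Note: values are percent growth. 100 is the growth of untreated cells, values between 100 and 0 indicate rising inhibition; between -100 and 0 indicates cell death.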 Unmarked numbers belong to inactive results. The source made the active and inactive calls. Rule for the calls: active = growth percent below 10; inactive = the rest.

`C=CCOC(=O)C(=O)OCC=C`: the growth was 82.1% in the experiment on SR leukemia; 103% in the experiment on RPMI-8226 leukemia; 101% in the experiment on OVCAR-8 ovarian; 97.5% with OVCAR-5 ovarian; 110% in the experiment on OVCAR-4 ovarian; 105% in the experiment with SK-OV-3 ovarian. Moreover, the growth in the experiment with OVCAR-3 ovarian is 118%; in the experiment on NCI/ADR-RES ovarian, 117%.
Regarding `O=C1OC[C@H]2[C@H](c3ccc(O)c(O)c3)c3cc(O)c(O)cc3C[C@H]12`, the growth in the experiment on SR leukemia is 330%; in the experiment on RPMI-8226 leukemia, 167%; in the experiment with OVCAR-8 ovarian, 127%; with OVCAR-5 ovarian, 100%; in the experiment on OVCAR-4 ovarian, 110%; in the experiment with SK-OV-3 ovarian, 135%. Besides, the growth with HS 578T breast was 111%; with NCI/ADR-RES ovarian, -28.4% (active).
For `O=C1N(C[P+](c2ccccc2)(c2ccccc2)c2ccccc2)CCCN1C[P+](c1ccccc1)(c1ccccc1)c1ccccc1`, the growth was 89% in the experiment with SR leukemia; 115% in the experiment on RPMI-8226 leukemia; 99.5% with OVCAR-8 ovarian; 110% with OVCAR-5 ovarian; 107% in the experiment with OVCAR-4 ovarian; 98% in the experiment on IGROV1 ovarian. Further, the growth with OVCAR-3 ovarian is 101%; with NCI/ADR-RES ovarian it was 111%.
For `Cc1ccc(Cl)cc1N1C(=O)CC(Sc2ccccc2N)C1=O` (configuration not stated), the growth was 101% with SR leukemia; 91.3% with RPMI-8226 leukemia; 87.8% in the experiment on OVCAR-8 ovarian; 105% in the experiment with OVCAR-5 ovarian; 101% in the experiment with OVCAR-4 ovarian; 102% in the experiment with SK-OV-3 ovarian. The growth in the experiment with OVCAR-3 ovarian was 106%; with HS 578T breast it was 103%; in the experiment with NCI/ADR-RES ovarian, 101%.
With `Nc1nc(N)c2cc(S(=O)(=O)c3cccc(C(F)(F)F)c3)ccc2n1`, the growth in the experiment with SR leukemia is 46%; with RPMI-8226 leukemia, 63.1%; in the experiment with OVCAR-8 ovarian, 40.7%; in the experiment with OVCAR-5 ovarian, 48%; in the experiment with SK-OV-3 ovarian it was 72.8%; in the experiment with IGROV1 ovarian it was 39.5%. For the same molecule, the growth in the experiment on OVCAR-3 ovarian was 79.2%; in the experiment with HS 578T breast, 80.1%; in the experiment on NCI/ADR-RES ovarian, 52.6%.
In the case of `N#CCCN(CCCN1CCOCC1)CN1C(=O)c2ccccc2C1=O`, the growth is 71.8% in the experiment with SR leukemia; 108% with RPMI-8226 leukemia; 111% with OVCAR-8 ovarian; 106% in the experiment on OVCAR-5 ovarian; 102% with IGROV1 ovarian; 120% in the experiment on OVCAR-3 ovarian. In addition, the growth is 113% in the experiment on HS 578T breast and 109% in the experiment on NCI/ADR-RES ovarian.
Take `CC(C)=NNC(N)=S`: the growth with SR leukemia was 86.7%; in the experiment on RPMI-8226 leukemia it was 67.8%; with OVCAR-8 ovarian, 72.4%; in the experiment with OVCAR-5 ovarian it was 89%; in the experiment on OVCAR-4 ovarian it was 59.4%; in the experiment with SK-OV-3 ovarian it was 115%. Further, the growth in the experiment with OVCAR-3 ovarian is 37.2%; in the experiment with HS 578T breast, 84.3%; in the experiment on NCI/ADR-RES ovarian, 47.3%.
For the molecule `CC[N+](C)(CC)CCO`, the growth is 104% in the experiment on SR leukemia; 102% with RPMI-8226 leukemia; 94.3% with OVCAR-8 ovarian; 100% in the experiment on OVCAR-5 ovarian; 103% in the experiment on SK-OV-3 ovarian; 104% in the experiment with IGROV1 ovarian. The values for the growth with OVCAR-3 ovarian and with NCI/ADR-RES ovarian were 108% and 105%, respectively.
Turning to `O=C(N/N=C\c1cc(Br)cc(Br)c1O)N/N=C/c1cc(Br)cc(Br)c1O`, the growth was -18.4% (active) in the experiment with SR leukemia; 19.3% with RPMI-8226 leukemia; 55.5% in the experiment on OVCAR-8 ovarian; 64.6% in the experiment with OVCAR-5 ovarian; 43.4% in the experiment with OVCAR-4 ovarian; 79.7% with SK-OV-3 ovarian. The growth with OVCAR-3 ovarian is 12.1%; with HS 578T breast it was 60.6%; in the experiment with NCI/ADR-RES ovarian, 35.6%.
As for `CCC(O)CC(CC)CO` (configuration not stated), the growth with SR leukemia was 108%; in the experiment with RPMI-8226 leukemia, 111%; in the experiment on OVCAR-8 ovarian it was 104%; in the experiment on OVCAR-5 ovarian, 104%; in the experiment on SK-OV-3 ovarian, 115%; with IGROV1 ovarian, 114%. Moreover, the growth in the experiment on OVCAR-3 ovarian is 130%; with NCI/ADR-RES ovarian, 110%.
Consider `CN(C)c1nc2c([nH]1)c(=O)n(C)c(=O)n2C`, for which the growth was 102% in the experiment on SR leukemia; 91.7% in the experiment with RPMI-8226 leukemia; 96.9% in the experiment with OVCAR-8 ovarian; 104% with OVCAR-5 ovarian; 112% in the experiment with OVCAR-4 ovarian; 101% in the experiment on IGROV1 ovarian. The growth is 93.2% in the experiment on HS 578T breast and 106% with NCI/ADR-RES ovarian.
With `COc1ccc(NC(=O)CCl)cc1`, the growth in the experiment on SR leukemia is 56.3%; with RPMI-8226 leukemia it was 55.8%; with OVCAR-8 ovarian, 80.8%; with OVCAR-5 ovarian, 68.2%; in the experiment with SK-OV-3 ovarian, 87.7%; in the experiment with IGROV1 ovarian, 59%. Further, in the experiment with NCI/ADR-RES ovarian, the growth was 77%.
With `Cc1cc(/C=C/c2ccc3cc(N(C)C)ccc3[n+]2C)c(C)n1-c1ccccc1`, the growth with SR leukemia was 2.29% (active); in the experiment on RPMI-8226 leukemia it was -30.2% (active); in the experiment on OVCAR-8 ovarian, -60.4% (active); in the experiment on OVCAR-4 ovarian, 10.4%; in the experiment with SK-OV-3 ovarian, -32.2% (active); with IGROV1 ovarian, 3.27% (active). Also, the growth is -73.3% (active) in the experiment on OVCAR-3 ovarian, -9.95% (active) in the experiment with HS 578T breast and 24.7% in the experiment on NCI/ADR-RES ovarian.
Take `CCc1ccc(/C(C#N)=C/C=C/c2ccccc2)cc1`: the growth with SR leukemia is 3.53% (active); with RPMI-8226 leukemia, 3.92% (active); in the experiment on OVCAR-8 ovarian, 34.3%; with OVCAR-5 ovarian, 77.7%; in the experiment with IGROV1 ovarian, 35.9%; with OVCAR-3 ovarian it was -11.2% (active). The growth is 39.7% in the experiment on HS 578T breast and 8.57% (active) with NCI/ADR-RES ovarian.
Turning to `CC1CCCCN1C(=S)Nc1ccc(S(=O)(=O)N2CCCCC2)cc1` (configuration not stated), the growth in the experiment with SR leukemia was 81.1%; in the experiment with RPMI-8226 leukemia it was 74.7%; in the experiment on OVCAR-8 ovarian, 106%; in the experiment with OVCAR-5 ovarian, 100%; in the experiment on OVCAR-4 ovarian it was 90.4%; in the experiment with IGROV1 ovarian it was 138%. In addition, the growth with OVCAR-3 ovarian is 97.7%; with HS 578T breast, 88.9%; in the experiment with NCI/ADR-RES ovarian it was 107%.
In the case of `CCCCC1C(=O)N(c2ccccc2)N(c2ccccc2)C1=O`, the growth in the experiment with SR leukemia was 103%; with RPMI-8226 leukemia, 96.6%; in the experiment with OVCAR-8 ovarian, 103%; in the experiment with OVCAR-4 ovarian it was 117%; in the experiment on SK-OV-3 ovarian, 105%; with IGROV1 ovarian, 106%. The growth with OVCAR-3 ovarian was 115%; in the experiment with HS 578T breast it was 114%; with NCI/ADR-RES ovarian, 103%.
With `O=C1C=CC2=C3c4cc(O)c(O)cc4CC3(O)COC2=C1O` (configuration not stated), the growth was 109% in the experiment on SR leukemia; 90% in the experiment with RPMI-8226 leukemia; 97.2% in the experiment with OVCAR-8 ovarian; 104% in the experiment with OVCAR-5 ovarian; 110% with OVCAR-4 ovarian; 113% in the experiment with SK-OV-3 ovarian. Moreover, the figures for the growth in the experiment on OVCAR-3 ovarian and in the experiment with NCI/ADR-RES ovarian were 123% and 101%, respectively.
